Laboratory results reported in PubChem BioAssay AID720580 (National Center for Advancing Translational Sciences (NCATS), 2013).
The whole screen tested about 330,000 compounds, of which about 1,500 (0.45%) were called active. Where a call stands in place of a potency, no number is given. Roughly 6% stayed inconclusive and do not appear here. Calls come from the whole dose curve; tested in A549 cells. Many of the other results were omitted from the sample, so actives are more common in it than they were.

Test: qHTS for Stage-Specific Inhibitors of Vaccinia Orthopoxvirus: Venus Reporter Primary qHTS; note: nearly all actives have a fitted effect of over 30% in size
Details: Vaccinia virus Venus reporter expression, fluorescence; series mostly up to 36.5 µM
Potency is the fitted concentration of half-maximal effect.

**Q.** With O=C(NCc1ccc(F)cc1)c1cc(C2CCCCN2C(=O)C2CCCCC2)on1 (stereo not drawn) as the molecule, how does the Potency read?
**A.** inactive

**Q.** Which Potency does the source give for CN(C)C1=C2C=CC=CC2/C(=C2/C=Cc3ccccc32)C=C1 (stereo not drawn) here?
**A.** inactive

**Q.** Which Potency does the source give for O=c1[nH]c(N2CCN(Cc3ccc4c(c3)OCO4)CC2)nc2c1CCCC2 here?
**A.** inactive

**Q.** For CC(C)(C)c1ccc(C(=O)C[N+]2(C)CCCc3ccccc32)cc1 (stereo not drawn), which Potency is on record?
**A.** inactive

**Q.** For CC(=O)Nc1cccc(-c2cc(NC(C)=O)c3ncc(-c4ccccc4)n3c2)c1, which Potency is on record?
**A.** inactive

**Q.** For COc1ccc(NC(=O)C2Cc3c(-c4ccc5c(c4)OCO5)ccnc3O2)cn1 (stereo not drawn), which Potency is on record?
**A.** inactive

**Q.** For COc1cc(OC)c(/C=C/c2ccnc3ccccc23)c(OC)c1, which Potency is on record?
**A.** inactive

**Q.** For CCCCC(=O)N/N=C/c1c(O)n(CC)c(=S)n(CC)c1=O, which Potency is on record?
**A.** 12.6 µM (active)

**Q.** Which Potency does the source give for CSc1nc(Nc2ccc(F)cc2)cc(-c2ccccc2)n1 here?
**A.** inactive

**Q.** With C#CCOCCOCCOCCNc1nc(N2CCN(C(=O)[C@H](CCC(=O)O)n3cc(CN)nn3)CC2)nc(N2CCN(C(=O)[C@H](CCC(=O)O)n3cc(CN)nn3)CC2)n1 as the molecule, how does the Potency read?
**A.** inactive

**Q.** With CCc1ccc(-c2nn(-c3ccccc3C)cc2C(=O)N2CCN(C3CCS(=O)(=O)C3)CC2)cc1 (stereo not drawn) as the molecule, how does the Potency read?
**A.** inactive

**Q.** For COc1ccc2c(c1)NC(=O)C2CC(=O)N1CCOc2c(cc(-c3cnc4ccccc4c3)cc2OC)C1 (stereo not drawn), which Potency is on record?
**A.** inactive

**Q.** For O=c1c(-c2cccc(Cl)c2)c[nH]n1-c1ccccc1, which Potency is on record?
**A.** inactive

**Q.** Which Potency does the source give for Cc1cc(Br)cn2c(Cc3ccccc3C(F)(F)F)c(C3CCCCC3)nc12 here?
**A.** inactive

**Q.** Which Potency does the source give for COC1CC(OC2CC[C@@]3(C=O)C4CC[C@]5(C)C(C6=CC(=O)OC6)CC[C@@]5(O)C4CC[C@]3(O)C2)OC(C)C1O (stereo partly drawn) here?
**A.** 0.282 µM (active)

**Q.** For N=C1c2ccccc2-c2ccccc21, which Potency is on record?
**A.** inactive

**Q.** With COC(=O)c1ccc2nc(-c3ccc(F)cc3)c(Cc3ccc(C)cc3)n2c1 as the molecule, how does the Potency read?
**A.** inactive

**Q.** For COc1cc(C(O)c2nc(-c3cnn(C)c3)cs2)ccc1F (stereo not drawn), which Potency is on record?
**A.** inactive

**Q.** For CCN(CC)c1ncnc2c1ncn2[C@H]1CN(Cc2cccs2)C[C@@H](CO)O1, which Potency is on record?
**A.** inactive

**Q.** For CNc1cncc(-c2ccc(NS(C)(=O)=O)cc2)n1, which Potency is on record?
**A.** inactive

**Q.** For CCOC(=O)[C@]12CCCC=C1N(CCC1=CCCCC1)C(=O)[C@H](CC(=O)N1CCCCC1)C2, which Potency is on record?
**A.** inactive

**Q.** For CC1(C(=O)Nc2ccc3c(c2)OCCO3)CCN1C(=O)Cc1cc(F)ccc1F (stereo not drawn), which Potency is on record?
**A.** inactive

**Q.** For CCCNC(=O)C1(C)CCN(Cc2ccc(Cl)c(Cl)c2)C1 (stereo not drawn), which Potency is on record?
**A.** inactive

**Q.** Which Potency does the source give for COC(=O)c1ccc2nc(-c3ccccc3)c(Cc3ccc(OC)cc3C)n2c1 here?
**A.** inactive

**Q.** Which Potency does the source give for CCCCCCCCCCOC(=O)Cn1c(COc2cccc(OC)c2)[n+](C)c2ccccc21 here?
**A.** 11.2 µM (active)

**Q.** For CC1(C(=O)NCC2CCOCC2)Cc2c(-c3cccc(C(N)=O)c3)ccnc2O1 (stereo not drawn), which Potency is on record?
**A.** inactive

**Q.** With COc1ccc(Br)c(Cn2c(C)c(C(=O)NCc3cccs3)sc2=O)c1 as the molecule, how does the Potency read?
**A.** inactive

**Q.** Which Potency does the source give for COc1ccc(C2=Nc3ccccc3NC(=O)C2N(C(=O)c2cc3ccccc3[nH]2)c2ccccc2)cc1 (stereo not drawn) here?
**A.** inactive

**Q.** With CCc1nc2c(OCc3cccc(OC)c3)cccn2c1N(C)C(=O)C(C)C as the molecule, how does the Potency read?
**A.** inactive

**Q.** For C#CCOCCOCCOCCNc1nc(N2CCN(C(=O)Cn3cc(CCO)nn3)CC2)nc(N2CCN(C(=O)[C@H](CCCCN)n3cc(CCCC)nn3)CC2)n1, which Potency is on record?
**A.** inactive

**Q.** Which Potency does the source give for COc1ccc(-c2cc3nc(NCCOc4ccccc4)ccn3n2)cc1 here?
**A.** inactive

**Q.** With COC1=C(N2CCOCC2)C(=O)c2ccccc2C1=O as the molecule, how does the Potency read?
**A.** inactive

**Q.** With COc1ccc(NC(=O)CN2C(=O)NC(C)(c3ccccc3)C2=O)cn1 (stereo not drawn) as the molecule, how does the Potency read?
**A.** inactive

**Q.** Which Potency does the source give for Cc1ccc(C)c(S(=O)(=O)N2CCN(c3ncnc4sccc34)CC2)c1 here?
**A.** 2.51 µM (active)

**Q.** Which Potency does the source give for Cn1c(NN)nc2sc3c(c2c1=O)CCC3 here?
**A.** inactive

**Q.** For C=CC(=O)Nc1ccc(Nc2ccnc(Nc3ccc(N4CCN(C)CC4)cc3)n2)cc1, which Potency is on record?
**A.** 10 µM (active)

**Q.** For Cc1ccc(-c2nn(-c3ccccc3)cc2/C=N/NC(=O)c2ccc3c(c2)OCO3)cc1, which Potency is on record?
**A.** inactive

**Q.** With COC(=O)c1ccc(NC(=O)CSc2nnc(CNc3ccc(OC)cc3)n2C)cc1 as the molecule, how does the Potency read?
**A.** 12.6 µM (active)

**Q.** With COc1ccc(C(C(=O)Nc2c(C)cccc2C)N2CCN(c3ccc(C)cc3)CC2)cc1 (stereo not drawn) as the molecule, how does the Potency read?
**A.** inactive

**Q.** With Cc1ccc(CCC(=O)Nc2ncc(Cc3cc(Cl)ccc3Cl)s2)o1 as the molecule, how does the Potency read?
**A.** 4.47 µM (active)

**Q.** Which Potency does the source give for Cc1cccc(-c2nnc(SC(C)C(=O)Nc3ccccc3)n2C)c1 (stereo not drawn) here?
**A.** inactive

**Q.** Which Potency does the source give for Cc1cccc(C)c1NC(=O)CN1CCN(c2ccc(F)cc2)CC1 here?
**A.** inactive

**Q.** Which Potency does the source give for CN(C)C(=O)c1coc2nc3ccccc3nc12 here?
**A.** inactive
